# Results published in PubChem BioAssay AID488890 (Southern Research Specialized Biocontainment Screening …, 2010).
# About 1,300 (0.41%) of roughly 320,000 compounds were called active. Not shown: some 3% with an inconclusive outcome. The rule behind the calls is not given here. A selection follows. Potency and affinity values are given separately.
# Assay: growth inhibition of non-replicating M. tuberculosis (AID 488890);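 note: plate controls were DMSO cells for no effect and high antibiotic wells for full effect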
# Conditions: Mycobacterium tuberculosis non-replicating, at 25 µM, stronger effect = higher value
row,SMILES,inhibition
1,COc1ccc2c(c1O)C(=O)c1ccccc1C2=O,-8.36%
2,CNc1c(C(=O)O)ccc2c1C(=O)c1ccccc1C2=O,-14.2%
3,CCc1ccccc1NS(=O)(=O)c1cc(C)ccc1OC,16.3%
4,CCOc1ccc2nc(NCCCO)[nH]c2c1,2.84%
5,O=C(O)c1cccc(S(=O)(=O)Nc2cc(Cl)ccc2Cl)c1,13.1%
6,COc1ccc(NC(=O)C2CCN(S(=O)(=O)c3ccc(Br)s3)CC2)cc1OC,-2.33%
7,Cc1ccc(C2C(C#N)=C(N)Oc3n[nH]c(C)c32)cc1 (stereo unspecified),-4.34%
8,Cc1[nH]nc2c1C(c1ccc(-c3ccccc3C#N)o1)C(C#N)=C(N)O2 (stereo unspecified),49.7%
9,Cc1[nH]nc2c1C(c1ccc(Cl)cc1)C(C#N)=C(N)O2 (stereo unspecified),-2.67%
10,CCCc1[nH]nc2c1C(c1cccc(OC(=O)c3ccco3)c1)C(C#N)=C(N)O2 (stereo unspecified),17.8%
11,COc1ccc(Br)cc1CNc1ccc(N2CCOCC2)cc1,24%
12,CCCCN(C(=O)C1CC(=O)N(c2ccc3c(c2)OCCO3)C1)c1c(N)n(CCCC)c(=O)[nH]c1=O (stereo unspecified),0.16%
13,Cc1ccccc1NC(=O)c1nn(C)c2c1CS(=O)(=O)c1ccccc1-2,-16.9%
14,O=C(O)C1CC(O)CN1S(=O)(=O)c1ccc2ccccc2c1 (stereo unspecified),8.45%
15,O=C(Oc1cccnc1)c1ccc(Cl)cc1,8.07%
16,O=C(Oc1cccnc1)c1cccc(Cl)c1,51.8%
17,CCOC(=O)C1CCCc2c1[nH]c1c(C(=O)O)cccc21 (stereo unspecified),67.3%
18,CCOC(=O)c1ccc2[nH]c3c(c2c1)CCCC3C(=O)OCC (stereo unspecified),64.3%
19,CCOC(=O)c1c(C)nc2ccccn12,6.28%
20,CCOC(=O)c1c(C)nc2ccc(C)cn12,37%
21,CC1Cc2cc(/C=C3/SC(N4CCC(C(N)=O)CC4)=NC3=O)ccc2O1 (stereo unspecified),21.7%
22,CC1Cc2cc(/C=C3/SC(=S)N(C)C3=O)ccc2O1 (stereo unspecified),5.53%
23,COC(=O)c1ccc(C23CC4(C2)[C@H](CN(C)[C@@H]4c2ccccc2)C3c2ccccc2)cc1 (stereo partly specified),-17.5%
24,Cc1ccc(N2CC(=O)Nc3c(sc4nc(C)cc(C)c34)C2=O)cc1,7.84%

row,SMILES,inhibition
1,O=C(CNC(=O)c1ccc(Cl)cc1)Nc1ccc(S(=O)(=O)Nc2ncccn2)cc1,19.6%
2,Cc1ccnc(NC(=O)CN(C)S(=O)(=O)c2cccc3nsnc23)c1,4.38%
3,Cc1nc2ccccc2c(=O)n1N(c1ccccc1)c1ccccc1,40%
4,O=C1C=CC(=O)N1Cc1ccccc1,33.7%
5,O=C(Nc1cccc(F)c1)C1CCCN1C(=O)OCc1ccccc1 (stereo unspecified),-8.2%
6,COc1ccc(-c2cc(C(=O)NC(C)C)no2)cc1,2.59%
7,COc1ccc(-c2cc(C(=O)O)no2)cc1,9.82%
8,CC(C)(C)S(=O)(=O)c1ccc2nc3c(n2c1)CCCC3,12.6%
9,Brc1ccc2nc3c(n2c1)CCCC3,40.8%
10,CN(c1ccccc1C(=O)O)S(C)(=O)=O,-5.19%
11,CC1(c2ccccc2Cl)NC(=O)N(CC(=O)N2CCN(S(=O)(=O)c3ccccc3)CC2)C1=O (stereo unspecified),-5.46%
12,O=C(CNC(=O)c1ccco1)N/N=C/c1ccccc1[N+](=O)[O-],-2.46%
13,O=C(Nc1nc2ccccc2s1)c1ccc([N+](=O)[O-])o1,64.8%
14,O=C(Nc1nc(-c2cccs2)cs1)c1ccco1,25.2%
15,CC(=O)Nc1nc(-c2cccs2)cs1,18.4%
16,CC(C)C(=O)N1CCN(c2ccc(NC(=O)c3ccc(Br)o3)cc2)CC1,8.34%
17,O=C(Nc1ccc(N2CCN(C(=O)c3cccs3)CC2)cc1)c1ccc(Br)o1,67.5%
18,Cc1ccccc1C(=O)N1CCN(c2ccc(NC(=O)c3ccc([N+](=O)[O-])o3)cc2)CC1,78.2%
19,O=C(Nc1ccc(N2CCN(C(=O)c3cccs3)CC2)cc1)c1ccco1,-3.51%
20,O=C(Nc1nc2c(F)cccc2s1)c1ccc([N+](=O)[O-])o1,65.5%
21,COc1ccccc1CN(C)C(=O)COC(=O)c1ccc(Cl)nc1,73.1%
22,COCCn1nnnc1CN1CCN(C(=O)c2ccco2)CC1,-9.84%
23,CC(NC(=O)c1cccs1)C(S)c1ccccc1 (stereo unspecified),13.2%
24,CN(CC(=O)Nc1ccccc1Br)C(=O)CCc1ccccc1,6.37%

row,SMILES,inhibition
1,COC(=O)c1ccc(N2C(=O)CC(N(C)CCc3ccc(OC)c(OC)c3)C2=O)cc1 (stereo unspecified),-11.7%
2,O=C(Nc1ncnc2c1CCC2)C12CC3CC(CC(C3)C1)C2,-0.8%
3,CC(C)(C)c1ccc(NNC(=O)C2CCC2)cc1,23.3%
4,COc1cc(NC(=O)c2ccc([N+](=O)[O-])o2)ccc1NC(=O)c1cccs1,44%
5,O=C(Nc1cccc(NC(=O)c2cccs2)c1)c1ccc(Br)o1,40.6%
6,COc1ccc(C(=O)C2CCCN(C(=O)c3cccc(Cl)c3F)C2)cc1OC (stereo unspecified),8.33%
7,Cc1cccnc1NC(=O)c1ccc2c(c1)NC(=O)C(C)S2 (stereo unspecified),-14.1%
8,Cc1ccc(SCC(=O)Nc2cc(S(=O)(=O)N3CCCCC3)ccc2C)cc1,29.3%
9,O=C(Cn1nc(-c2ccccc2F)ccc1=O)Nc1ccc(S(=O)(=O)N2CCCCCC2)cc1,30.3%
10,O=C(NN=C1CCCC1)c1ccc(Cl)cc1,-5.56%
11,O=C1CCC/C(=N\NC(=O)COc2ccc(Cl)cc2)C1,2.35%
12,O=C1OC(/C(=C\Nc2ccc(F)cc2F)[N+](=O)[O-])c2ccccc21 (stereo unspecified),-5.17%
13,O=C1OC(/C(=C\Nc2ccccc2)[N+](=O)[O-])c2ccccc21 (stereo unspecified),-1.48%
14,CC(C)(C)c1cc(NCCCn2ccnc2)n2ncc(-c3ccc(Cl)cc3)c2n1,67.9%
15,CC(C)(C)c1cc(NCCCn2ccnc2)n2ncc(-c3ccccc3)c2n1,73.1%
16,CCOC(=O)c1ccc(N2CN(CC)CNC2=S)cc1,51.5%
17,OC(CCc1cccc(Cl)c1)c1cccs1 (stereo unspecified),75.1%
18,CCO[C@H]1OC(C(=O)N2CCN(Cc3ccc4c(c3)OCO4)CC2)=C[C@@H](C)[C@@H]1CCCO,-18%
19,COc1ccccc1OCCNC(=O)c1ccc(C)o1,-13.1%
20,COc1ccccc1CCNC(=O)c1ccoc1C,3.23%
21,CCOC(=O)c1cc(C(=O)NC(C)c2ccccc2)c(=O)[nH]c1C (stereo unspecified),-20.4%
22,COC(=O)CNC(=O)COC(=O)c1cc(F)c(F)cc1Cl,42.5%
23,CC(C)NC(=O)COC(=O)c1cc(Br)ccc1Cl,75.9%
24,CC(C)(C)NC(=O)COC(=O)c1cc(Br)ccc1Cl,63.1%

row,SMILES,inhibition
1,CNC(=O)COC(=O)c1cc(F)c(F)cc1Cl,19.5%
2,Cc1ccc(C)c(NC(=O)C2CC3CCC2C3)c1 (stereo unspecified),15.3%
3,CC(C)(C)OC(=O)C[C@@H]1C/C=C\C[C@@H](CC(=O)N(CCO)Cc2ccccc2)C(=O)N[C@H](Cc2c[nH]c3ccccc23)COC1=O,67%
4,Cc1ccc(SCC(=O)OCC(=O)N2CCN(C(=O)c3ccco3)CC2)c(C)c1,15.3%
5,Cc1ccc(/C=C/C(=O)N2CCCC(C(N)=O)C2)o1 (stereo unspecified),4.1%
6,O=C(c1ccc2c(c1)N(Cc1ccccc1F)C(=O)c1ccccc1S2)N1CCOCC1,33.2%
7,Cc1ccccc1OCc1n[nH]c(=S)n1-c1ccccc1,-9.9%
8,O=C(COC(=O)c1ccccc1NCCO)NCC1CCCCC1,23.3%
9,CCOc1ccc2nc(NC(=O)c3ccc(C)o3)sc2c1,27.5%
10,CCOc1ccc2nc(NC(=O)Nc3ccccc3)sc2c1,-2.52%
11,CCOc1ccc2nc(NC(=O)c3cccnc3)sc2c1,8.67%
12,CCOc1ccc2nc(NC(=O)c3ccoc3C)sc2c1,54.7%
13,COc1ccc(/C=C/C(=O)Oc2cccc(/C=N/NC(=O)Cc3ccc(Br)cc3)c2)cc1,23.8%
14,CC(NS(=O)(=O)c1ccc2c(c1)CC(C)N2C(=O)C1CC1)c1ccccc1 (stereo unspecified),12.7%
15,CCCc1cc(=O)[nH]c(SCC(=O)Nc2cc(S(=O)(=O)N3CCOCC3)ccc2N(CC)CC)n1,18.9%
16,CCCCn1c(N)c(N(CCOC)C(=O)COc2ccc(C(C)=O)cc2)c(=O)[nH]c1=O,-6.71%
17,O=C(N/N=C/c1coc2ccccc2c1=O)c1ccncc1,76.8%
18,O=C(N/N=C/c1ccc[nH]1)c1ccc([N+](=O)[O-])cc1,-12.7%
19,COc1ccc(C(=O)N/N=C\c2coc3ccccc3c2=O)cc1,50.1%
20,O=C(N/N=C/c1cc2c(cc1Cl)OCO2)c1cccc(Br)c1,-12.4%
21,O=C(N/N=C/c1ccc[nH]1)c1ccc(O)cc1,46.7%
22,O=C(N/N=C/c1cc2c(cc1Cl)OCO2)c1ccc2c(c1)OCCO2,-6.98%
23,O=C(N/N=C\c1ccc[nH]1)c1cncc(Br)c1,4.75%
24,O=C(N/N=C/c1ccc(F)cc1)c1ccncc1,53.7%

row,SMILES,inhibition
1,CCOc1cc(C(=O)NCc2ccc(-c3nc4ccccc4o3)cc2)cc(OCC)c1OCC,5.09%
2,O=C(Cc1ccc(Cl)cc1)N/N=C/c1ccccc1,16.8%
3,Cc1ccc(/C=N\Nc2cn[nH]c(=O)c2Cl)cc1,-3.74%
4,CCc1ccccc1Nc1nc2ccccc2n1C,43.6%
5,CC(C)CNS(=O)(=O)c1ccc(S(=O)(=O)N2CCN(CCC#N)CC2)cc1,6.46%
6,COc1cccc(/C=N/NC(=O)CNC(=O)c2ccc3c(c2)OCCO3)c1O,-7.52%
7,COc1cc(/C=N/NC(=O)c2ccoc2C)cc(OC)c1O,-10%
8,CCOc1cc(/C=N/NC(=O)c2ccc3c(c2)OCCO3)cc(Br)c1O,11.1%
9,O=C(N/N=C/c1ccccc1)c1ccc2c(c1)OCO2,51.5%
10,COc1cccc(/C=N/NC(=O)N/N=C/c2cccc(OC)c2O)c1O,-1.08%
11,O=C(N/N=C/c1ccc2c(c1)OCO2)c1ccc2c(c1)OCO2,23.3%
12,CCN(CC(=O)Nc1sc2c(c1C#N)CCC(C)C2)Cc1nc2ccccc2c(=O)[nH]1 (stereo unspecified),5.89%
13,NC(=O)C1CCCN1 (stereo unspecified),3.98%
14,CC1(C)CC(=O)c2cnc(NCC3CCCO3)nc2C1 (stereo unspecified),-8.53%
15,COC(=O)CSc1nnc2c3c4c(sc3nc(-n3nc(C)cc3C)n12)COC(C)(C)C4,0.76%
16,O=C1c2ccccc2C(=O)N1CCC#Cc1ccc2cc(CCCO)oc(=O)c2c1,12.8%
17,O=C(Nc1ccccn1)c1ccc(COc2ccccc2Cl)o1,72.4%
18,CCc1ccc(OCc2ccc(C(=O)NCc3ccccn3)o2)cc1,64.5%
19,CCOc1ccc(OCc2ccc(C(=O)O)o2)cc1,18.9%
20,O=C(c1ccc(COc2ccccc2Cl)o1)N1CCCC1,-8.31%
